Potency and affinity values are given separately.
Assays:
[1] = tested on: Klebsiella pneumoniae; settings: Concentration 20 uM; ASSAY_TEST Inhibition of Bacterial Growth; detection method Absorption (OD600); MEDIA CAMHB; plate type 384well; NBS; CORNING #3640; time 18 hr
[2] = tested on: Candida albicans; settings: 20 µM
[3] = tested on: Cryptococcus neoformans; settings: Concentration 20 uM; ASSAY_TEST Inhibition of Fungal Growth; detection method Resazurin; Absorption (OD600-OD570); plate type 384well; NBS; CORNING #3640

| Compound | Inhibition [1] [%] | Inhibition [2] [%] | Inhibition [3] [%] |
| --- | --- | --- | --- |
| OC[C@H]1O[C@@H](n2c3ccc(Cl)cc3c3c(-c4cc5ccccc5o4)ncnc32)C(O)[C@H]1O (some centres not stated) | 8.56 | 8.5 | 3.55 |
| CCN(CC)C(=O)N1CCN(C)CC1 [DIETHYLCARBAMAZINE] | 16.19 | 2.79 | -5.92 |
| COc1ccc(-c2nnc3ccc(-c4cccc(C(C)C)c4)cn23)cc1OC | -10.87 | 15 | -9.03 |
| O=C(C(Cc1c[nH]c2ccccc12)NS(=O)(=O)c1ccc(Cl)cc1)N1CCCCC1 (configuration not stated) | 4.11 | 2.45 | -6.5 |
| CS(=O)(=O)c1ccc(C(=O)N(CC2CCCO2)c2nc3ccccc3s2)cc1[N+](=O)[O-] (configuration not stated) | 7.4 | 3.23 | -10.33 |
| Cc1ccc(S(=O)(=O)N2CCN(C(=O)c3cc(-c4ccccc4)n[nH]3)CC2)cc1 | -15.32 | 6.95 | -7.39 |
| c1ccc(Oc2ccc(-c3cc(N4CCOCC4)[nH]n3)cc2)cc1 | 8.77 | 5.83 | -7.11 |
| COc1ccc(-c2nn(C(C)C)c3ncnc(N)c23)cc1OC | 10.07 | 2.58 | -0.18 |
| Cc1cc2ccccc2n1CC(=O)N1CC(C(=O)N2CCCCC2)Oc2ccccc21 (configuration not stated) | 14.31 | 4.16 | -5.34 |
